High-throughput results as filed in PubChem BioAssay.
HCMV antiviral = blocks human cytomegalovirus replication | hit rate 4.5% among 410,000 | HFF cells, HCMV-luciferase reporter, 72 h; stronger effect = lower value | activity change, negative = inhibition, % at 57.5 µM | AID 1259415; in the data active means activity change below about -60%; inconclusive means no clear call, values can overlap the other calls; inactive means above about -39%
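Luciferase read-out from HCMV-luciferase-infected HFFs (MOI 1 PFU/cell) 72 h post infection at 37C; compounds added after 16 h cell attachment; activity normalized between buffer-only basal and Salinomycin (10uM) inhibitor controls.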
Pf growth 48h = P. falciparum growth inhibition at 48 hours (one generation); P. falciparum luciferase growth in erythrocytes, 48 h; Potency, µM (doses to about 28.7 µM), usual class: inhibitors; hit rate 5.9% among 310,000; AID 504832
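Read-out is firefly luciferase luminescence from an integrated reporter in P. falciparum, so falling signal marks reduced parasite growth. Infected erythrocytes were at 2% hematocrit and 0.1% parasitemia (final) in Albumax-supplemented RPMI 1640.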
Sm TGR inh = inhibitors of Schistosoma mansoni thioredoxin glutathione reductase; AID 485364; Q962Y6; purified TGR, DTNB reduction, TNB absorbance 405 nm; Potency, µM (titrated, usually from 114 µM), actives largely listed as inhibitors; hit rate 3% among 360,000; further: nearly all actives have a fitted effect of over 60% in size
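TGR 20 nM + NADPH 100 uM (dispensed conc.), cpd preinc 15 min RT; start with NADPH (500 uM addition) then DTNB (15 mM addition). Kinetic TNB absorbance, 405 nm filter. Four-parameter Hill fit across titration.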
Pf growth 96h = P. falciparum growth inhibition at 96 hours | P. falciparum luciferase reporter growth, 96 h | Potency, µM (doses to about 28.7 µM), hits mostly inhibitors | hit rate 6.9% among 320,000
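Cell-based qHTS: luciferase-tagged P. falciparum in erythrocytes (2% hematocrit, 0.05% parasitemia final) incubated with compounds for 96 hours, 37 C, 5% CO2; luciferase detection reagent then added and luminescence measured.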
SARS PLpro yeast = blocks SARS-CoV papain-like protease in a yeast assay; S. cerevisiae expressing SARS-CoV PLpro, growth rescue; Potency, µM (titrated, usually from 32.9 µM), actives largely listed as activators; hit rate 0.19% among 330,000; AID 485353; calls by dose curve; further: nearly all actives have a fitted effect of over 55% in size
HCV inh = blocks hepatitis C virus; Potency, µM (top dose mostly 41.8 µM), most hits filed as inhibitors; Huh7.5.1 HCVcc-Cre infection, luciferase reporter, 44 h; hit rate 3.4% among 340,000
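1,000 cells/well; 4 h culture; + compound; + HCVcc-Cre (~0.5 moi); 44 h; luciferase substrate, RT 15 min; read 15 sec.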
A number is an active result; - = inactive; ? = inconclusive; . = no result given. An excerpt weighted towards active compounds, which were near 15% of everything screened. Unless noted, the call rests on the fitted dose curve; in most records, active means well fitted curve in the direction sought with a large enough effect; inconclusive means small, poorly fitted or top-dose-only effect, or another doubt; inactive means no such curve, though single readings can be large; an effect the other way counts as inactive or inconclusive.

SMILES	HCMV antiviral	Pf growth 48h	Sm TGR inh	Pf growth 96h	SARS PLpro yeast	HCV inh
CCCCN1C(=O)NC(=O)/C(=C/c2cnc(SC)nc2)C1=O	-	?	7.08µM	-	-	-
O=C(CN1C(=O)NC2(CCCC2)C1=O)NCCc1ccccc1	-	.	.	.	-	-
C=CCNC(=S)NNC(=O)C(CCC(C)C)CC(C)(C)O (stereo not drawn)	-107	.	-	?	-	-
Cc1ccc(Cl)cc1N1CCN(Cc2nnnn2Cc2ccco2)CC1	-	-	-	8.28µM	-	-
COc1ccc(C(=O)C2CCCN(C(=O)c3noc4c3CCCC4)C2)cc1F (stereo not drawn)	-	-	-	?	-	-
COc1cc(-c2noc(C)c2C(=O)NCCCN2CCOCC2)cc(OC)c1OC	-	.	.	.	-	-
Cc1ccc(N2CC(O)(c3cccs3)[N+]3=C2CCCC3)cc1 (stereo not drawn)	-	?	-	5.2µM	-	-
Cc1cccc(N(C(=O)CCC(=O)Nc2cc(C)on2)C(C(=O)NC2CCCC2)c2cccnc2)c1 (stereo not drawn)	?	-	-	-	-	-
COCc1ccc(C(=O)N2CCCC(C(=O)c3ccc(SC)cc3)C2)s1 (stereo not drawn)	-87	-	-	?	-	.
COc1ccc(OCC(O)CN(C)C(=O)/C=C/c2cccc([N+](=O)[O-])c2)cc1 (stereo not drawn)	-78	-	.	?	-	-
CC12CCC(C(=O)Nc3nc4ccc(Br)cc4s3)(OC1=O)C2(C)C (stereo not drawn)	-	-	-	?	-	-
O=C(O)CCC(=O)N1CCc2cc(S(=O)(=O)Nc3ccc4c(c3)OCCO4)ccc21	-	.	-	13µM	-	-
CC(C)[C@H](NC(=O)OC(C)(C)C)c1cc(C(=O)N[C@@H](C)c2ccccc2)c(N)s1	-	.	.	.	.	.
C=CCNc1nc(Nc2ccc(OC)c(OC)c2)c2sc(-c3ccccc3)cc2n1	-	.	.	.	.	.
COc1ccccc1-c1sc2ccccc2c1-c1ccc(O)cc1	-	.	.	.	-	5.6µM
O=C(CSc1nnc(-c2n[nH]c3ccccc23)n1-c1ccccc1)Nc1cccc(Cl)c1	-73	?	-	?	-	-
COc1ccc(C)cc1NC(=O)C(Sc1nnnn1C)c1ccccc1 (stereo not drawn)	-	-	-	-	-	-
COc1cc2nc(N3CCN(C(=O)OCc4ccccc4)[C@H](C(=O)NC(C)(C)C)C3)nc(N)c2cc1OC	?	2.9µM	-	5.2µM	.	?
CN(C(=O)NC(=O)C1=C(N2CCOCC2)/C(=C/c2ccccc2)CC1)S(C)(=O)=O	-	-	16µM	.	-	-
C[C@H]1CN([C@@H](C)CO)C(=O)CCCn2nncc2CO[C@@H]1CN(C)S(=O)(=O)c1cn(C)cn1	-	.	.	.	.	.
Oc1ccccc1Cn1c(-c2ccccc2O)nc2ccccc21	-	?	-	.	.	-
CC1(C)CC(=O)C(C=NCCCn2ccnc2)=C(O)C1	-	-	-	-	-	-
Cc1cc(=O)c(C(=O)O)c(C)n1-c1ccccc1	-62	.	.	.	.	-
COc1ccccc1OCCC(=O)Nc1cccc(S(=O)(=O)N2CCCCC2)c1	-	-	-	-	-	?
O=C(O)c1ccc2c(c1)C(=O)N(N1C(=O)c3ccccc3C1=O)C2=O	-	-	-	9.3µM	-	-
SMILES	HCMV antiviral	Pf growth 48h	Sm TGR inh	Pf growth 96h	SARS PLpro yeast	HCV inh
CCc1nnc(NC(=O)C2CC(=O)N(CCc3ccc(F)cc3)C2)s1 (stereo not drawn)	-64	-	-	?	-	-
COC(=O)c1ccc(NC(=O)CN(Cc2ccccc2)S(=O)(=O)c2ccc(Cl)cc2)cc1	-	.	-	.	.	.
CN(Cc1cn[nH]c1-c1cc2ccccc2o1)CC1CCOCC1	-	-	-	?	-	-
O=C(c1ccc2c(c1)N(Cc1ccc(F)cc1)CCS2)N1CCOCC1	?	-	-	10µM	-	-
CCc1nc2c(OCC3COc4ccccc4O3)cccn2c1N(C)C(=O)c1cccs1 (stereo not drawn)	-	.	.	.	.	.
CC(=O)C1CCC2C3CC(C)C4(O)CC(=O)CCC4(C)C3C(O)CC12C (stereo not drawn)	-	.	.	.	.	-
COc1ccc(C2C(C#N)=C(C)NC(C)=C2C(=O)OC(C)C)c(OC)c1 (stereo not drawn)	-	7.38µM	-	4.65µM	-	-
CC(C)(C)NC(=O)CN(C(=O)c1snc(C(=O)NC2CCCCC2)c1N)c1ccccc1F	-	12µM	-	-	-	?
CN(C(=O)C=Cc1ccccc1)c1ccccc1	-101	.	.	.	.	-
COc1ccc(CNC(=S)NCc2ccc(F)cc2)cc1	-	-	-	-	-	-
COc1ccc(N2CCN(CC(=O)N3CCC(C)CC3)CC2)cc1	-	-	-	-	-	-
Cc1cccc(Nc2nc(N)c([N+](=O)[O-])c(N3CCN(C)CC3)n2)c1	-	?	-	?	-	?
CC1=C/C(=C\C=C(C#N)C#N)N(C)c2ccccc21	-81	-	-	-	-	-
COc1ccc(C(=O)C2CCCN(C(=O)c3ccccc3C(C)=O)C2)cc1F (stereo not drawn)	?	-	40µM	?	-	-
CC(C)c1cccc(C(C)C)c1NC(=O)CN(C)C1CCS(=O)(=O)C1 (stereo not drawn)	-	-	-	-	-	-
CC(C)(C(=O)NCc1ccccc1)n1cc(NC(=O)c2ccc3c(c2)OCO3)cn1	-	.	.	.	.	.
CCOC(=O)C1=C(C)NC(=O)NC1c1ccc(Br)o1 (stereo not drawn)	-	-	-	-	-	-
Cc1ccc(S(=O)(=O)N(C)Cc2ccc(C(=O)N/N=C/c3ccc(OC(F)F)cc3OC(F)F)cc2)cc1	?	-	-	?	-	?
Cc1c(Cl)cccc1NC(=O)Nc1nnc(N(C)Cc2ccccc2)s1	-	.	-	.	.	.
CN(C)C(CN=C1NS(=O)(=O)c2ccccc21)c1ccco1 (stereo not drawn)	-	-	-	-	-	-
COc1ccc([N+](=O)[O-])cc1NC(=O)c1cc(C)c(C)o1	-	-	.	-	-	-
CN(C)S(=O)(=O)c1ccc(NC(=O)CN2C(=O)NC(Cc3ccccc3)C2=O)cc1 (stereo not drawn)	-	?	-	-	-	-
